PubChem BioAssay (NCATS)
Inconclusive results are not listed. A number with no mark means an inactive call. The source made the active and inactive calls. The call rests on the fitted dose curve; in most records, active means well fitted inhibition curve with a large enough effect; inconclusive means small, poorly fitted or top-dose-only effect; inactive means flat fitted curve, though single readings scatter.

What follows are compounds tested on TAB165 (assay: qHTS profiling for inhibitors of Plasmodium falciparum proliferation (AID 504749; further: nearly all actives have a fitted effect of over 60% in size;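 on activity, negative = inhibition: 0% = DMSO vehicle and full inhibition = artemisinin control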)). Conditions: P. falciparum in erythrocytes, SYBR Green DNA, 72 h; series mostly up to 28.7 µM; activity, negative = inhibition: at the top concentration.
In short: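 Three-day growth assay of blood-stage parasites in erythrocytes (0.3% parasitemia, 2.5% hematocrit) at 37 C, 5% CO2, quantified by SYBR Green DNA staining after overnight detergent lysis.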
Potency means the concentration at half of the fitted maximal effect.

Row | SMILES | activity, negative = inhibition | Potency
1 | CC(C)NCC(O)COc1ccccc1-n1cccc1 (centres undefined) | 18.1% | –
2 | CC(C)Cc1ccc([C@@H](C)C(=O)NS(C)(=O)=O)cc1 | 2.15% | –
3 | N=C(N)c1ccc(/C=C/c2ccc(C(=N)N)cc2O)cc1 | – | 4.47 µM (active)
4 | CC(=O)Oc1cccc(C(=O)O)c1OC(C)=O | 8.3% | –
5 | c1ccc2c(c1)Sc1ccccc1N2CCN1CCCC1 | – | 7.08 µM (active)
6 | C[C@H](N)C(=O)N[C@@H](C)P(=O)(O)O | 11.5% | –
7 | CC1=CC(=C(c2ccc(N)cc2)c2ccc(N)cc2)C=CC1=N | – | 2 µM (active)
8 | OCCOCCOCCO | 9.21% | –
9 | CCN(CC)C(=O)c1cccnc1 | 8.84% | –
10 | CNC(=O)c1c(I)c(C(=O)NCC(=O)Nc2c(I)c(C(=O)O)c(I)c(C(=O)NCCO)c2I)c(I)c(N(C)C(C)=O)c1I | -5.91% | –
11 | CCSc1ccc2c(c1)N(CCCN1CCN(C)CC1)c1ccccc1S2 | -7.83% [at 12.8 µM] | –
12 | O=C1NCCN1c1ncc([N+](=O)[O-])s1 | -1.2% [at 12.8 µM] | –
13 | Cc1cc(C(=O)NCCc2ccc(S(=O)(=O)NC(=O)NN3CCCCCC3)cc2)no1 | 3.57% | –
14 | COc1ccc(/C=N/NC(=O)c2ccncc2)c(C(=O)O)c1OC | 6.38% | –
